According to PubChem BioAssay AID2675 (National Center for Advancing Translational Sciences (NCATS), 2010):
The campaign covered roughly 280,000 compounds. About 100 (0.036%) were called active. About 11% were inconclusive and are not listed. Calls come from the whole dose curve; as a rule, active = well fitted inhibition curve with a large enough effect in the signal ratio, with a control signal flat (not every such curve was filed as active); inconclusive = small, poorly fitted or top-dose-only effect, or effect the other way, or a change in a side signal; inactive = no such curve, though single readings can be large or run the other way; the % refers to the signal ratio. For the sample, actives were picked, then their nearest neighbours and some compounds at random.

molecular target: Muscleblind-like protein 1 (Homo sapiens) (UniProt Q9NR56); test: qHTS Assay for Inhibitors of MBNL1-poly(CUG) RNA binding; settings: TR-FRET MBNL1-His/biotin-(CUG)12 binding, 665/545 ratio; series mostly up to 57.5 µM
Excerpt: NIH Chemical Genomics Center [NCGC] NIH Molecular Libraries Probe Production Centers Network [MLPCN] MLPCN Grant: R03 MH087421-01 Assay Submitter (PI): Charles Thornton NCGC Assay Overview: Expanded CTG repeats in the 3' untranslated region of the DM protein kinase (DMPK) gene causes type I myotonic dystrophy (DM1). DM1 is a multi-systemic disease with a prevalence of 1/7000. Clinical features include myotonia, progressive muscle weakness and wasting, cardiac arrhythmia, insulin resistance, hypersomnolence, cataracts, and other symptoms. The pathogenic effect of expanded CTG repeats stems from deleterious effects of the mutant transcript. CUGexp mRNA accumulates in nuclear foci and sequesters proteins of the muscleblind family, of which MBNL1 is the most common family member in skeletal muscles. The binding interaction between MBNL1 and CUGexp tracts leads to deregulation of alternative splicing and is therefore a key molecular step in the pathogenesis of DM1. To target this binding interaction, we optimized a protein-RNA binding assay in 1536-well format for identification of small molecule inhibitors of biotinylated (CUG)12 and his-tagged MBNL1 binding. Protein-RNA complex of MBNL1-His and Biotin-(CUG)12 captures the detection reagents terbium-labeled anti-His antibody and streptavidin conjugated XL665. This brings the terbium label within close proximity to XL665 to allow time-resolved fluorescence resonance energy transfer (TR-FRET). Inhibitors of MBNL1-(CUG)12 binding will disrupt TR-FRET.
NCGC Assay Protocol Summary: This is a TR-FRET binding assay with MBNL1-His and Biotin-(CUG)12 RNA. The assay uses a ratiometric measurement. In the presence of MBNL1-(CUG)12 complex, the excitation energy is transferred to the XL665 acceptor label, causing emission at 665nm, while the 545nm donor signal […]. Data were normalized to the controls for basal activity (buffer only) and 100% activity (with MBNL1-(CUG)12). […] The final titration was 92 nM to 58 uM. (3) Add 1 ul of terbium labeled anti-His antibody (0.055 ng/ul final concentration) (4) Add 1 ul of streptavidin-XL665 (5 nM final concentration) (5) Incubate 60 min at room temperature (6) Detect the assay plate in a EnVision plate reader (PerkinElmer) with Ex=340 nm, Em1=665 nm and Em2=545 nm. Keywords: mytonic dystrophy type I, DM1, muscleblind like 1, MBNL1, CUG expansion, protein-RNA binding inhibitor, high throughput screening, MLSMR, MLSCN, NIH Roadmap, qHTS and NCGC
% is set by controls: 0 for no effect and ±100 for the full control effect; potency is the fitted concentration of half-maximal effect.

Chain of Muscleblind-like protein 1 (Homo sapiens) (Q9NR56 whole entry, looked up): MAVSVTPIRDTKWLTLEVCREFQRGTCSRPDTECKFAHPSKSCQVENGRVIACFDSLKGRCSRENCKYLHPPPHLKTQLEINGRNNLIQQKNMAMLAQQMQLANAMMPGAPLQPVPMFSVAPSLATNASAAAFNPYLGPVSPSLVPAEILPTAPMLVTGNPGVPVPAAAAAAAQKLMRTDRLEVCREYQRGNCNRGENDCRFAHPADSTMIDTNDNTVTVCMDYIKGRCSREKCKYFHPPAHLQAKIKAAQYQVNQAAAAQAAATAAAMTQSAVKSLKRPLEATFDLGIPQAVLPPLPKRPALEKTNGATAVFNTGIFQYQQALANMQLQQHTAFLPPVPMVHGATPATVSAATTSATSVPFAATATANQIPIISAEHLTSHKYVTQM

Activity change, negative = inhibition, inactive:
C[C@H]1[C@H]2c3nc4ccccc4n3C[C@H]1ON2C1CCCCC1
OC(CNCCc1ccc(Cl)cc1Cl)COc1ccccc1 (stereo unspecified)
CCc1ccccc1N(CC(=O)NCC1CCCO1)C(=O)CCC(=O)Nc1nccs1 (stereo unspecified)
COC(=O)c1cc(S(=O)(=O)Nc2ccc(C)c(F)c2)c[nH]1
Cc1cc(Cl)ccc1C(=O)C1CCCN(C(=O)c2nonc2C)C1 (stereo unspecified)
CC(=O)c1ccc(NC(=O)c2sc3nc4n(c(=O)c3c2C)CCCCC4)cc1
Cc1cc(C)c(SCCc2ccncc2)c(C)c1
Nc1nc(Nc2ccccc2F)nc(NC2CCCCC2)c1[N+](=O)[O-]
COc1ccc(C(=O)c2c(C)c(CCC#N)n3ccccc23)c(OC)c1
COc1ccc2c(C)c(CCC(=O)NC3CC3)c(=O)oc2c1C
CCCC[C@]12Cc3cc(OC)c(OC)cc3C(O1)C1=C(CC3(CCCCC3)OC1=O)O2 -1.93% [at 11.5 µM]
COc1cccc(OCC(O)CNC(=O)c2oc3c(C)c(C)ccc3c2C)c1 (stereo unspecified)
O=C(Nc1ccncc1)Nc1ccc(F)cc1
CCOCCCn1c(SCC(=O)Nc2cc(OC)ccc2OC)nc2ccccc2c1=O
O=C(CNc1cccc(S(=O)(=O)N2CCCCC2)c1)Nc1ccccc1F
COc1ccccc1N1CCN(S(=O)(=O)CCNC(=O)c2ccc(OC(C)C)cc2)CC1
O=C(NCc1cccc(Cl)c1)C1CCC(=O)N(C2CC2)C1 (stereo unspecified)
CN(C(=O)CN1C(=O)/C(=C/c2ccc(Cl)cc2)SC1=S)C1CCS(=O)(=O)C1 (stereo unspecified)
N#Cc1ccccc1S(=O)(=O)N1CCN(C(=O)c2cc(-c3ccccc3)nn2-c2ccccc2)CC1
COc1cccc(NC(=O)C2CCCN(c3ncnc4c3nc3n4CCCCC3)C2)c1 (stereo unspecified)
CCN(CC(=O)Nc1ccc(C)c(S(=O)(=O)N(C)C)c1)Cc1ccccc1
O=C(Nc1ccccc1N1CCCC1)c1ccc2ccccc2c1
Cc1ccc2sc(N(CCN(C)C)C(=O)/C=C/c3cccs3)nc2c1C
CCC(C(=O)OC)n1cnc2scc(-c3ccc(C)cc3)c2c1=O (stereo unspecified)
O=C(NCCCO)c1cc2c([nH]c3ccccc32)c(-c2ccc(F)cc2)n1
CC(C)c1ccc(NC(=O)C2CCCN(S(=O)(=O)c3cccnc3)C2)cc1 (stereo unspecified)
O=C(c1ccccc1F)N(Cc1ccccc1)Cc1ccccc1
COc1cnc(-c2ccccn2)nc1Oc1ccc(C(C)(C)C)cc1
Cc1cccc(C(=O)N2CCCC(Nc3ccc(C(C)C)cc3)C2)n1 (stereo unspecified)
CCOC(=O)N1CCN(Cc2nc3cc(NC(=O)CC)ccc3n2CC)CC1
COc1ccc(CN(C)C(=O)c2cc(-c3ccc(C)cc3C)nc3ccccc23)c(OC)c1OC
COc1ccc2[nH]c(=O)c(CN(Cc3cccnc3)S(=O)(=O)c3ccccc3F)cc2c1
Cc1ccc(CS(=O)Cc2ccc(C(=O)N3CCOCC3)o2)cc1 (stereo unspecified)
CCCC(=O)N1CCN(c2nnc(-c3ccc(C)cc3)c3ccccc23)CC1
CCOC(=O)C1(CCOc2ccccc2)CCN(Cc2cc(OC)cc(OC)c2)CC1
CCCCCN(C(=O)CCC(=O)OCC(=O)NCc1ccc(OC)cc1)c1c(N)n(CCCC)c(=O)[nH]c1=O
COc1ccc(OC)c(CNC(=O)Cn2nc(C)c3c(C)n(-c4ccc(C)cc4)nc3c2=O)c1
CCOCCCNc1nc(-c2ccccc2)nc2ccccc12
CN(CC(=O)Nc1ccc(F)cc1)C(=O)c1ccc(-c2ccc(Cl)cc2)o1
COc1ccc(C)cc1Nc1n[n+](-c2ccccc2)c(-c2cccc(Cl)c2Cl)s1
Cc1cc(=O)oc2c(C)c(OC(C)C(=O)NC3CCN(Cc4ccccc4)CC3)ccc12 (stereo unspecified)
O=C(Nc1ccc(Cl)cc1)c1cccc(OC(=S)N2CCOCC2)c1
COc1ccc(CCNCc2c(-c3ccccc3)n(C)c3ccccc23)cc1
COc1ccc(-c2cc(C(=O)N3CCN(Cc4ccc5c(c4)OCO5)CC3)on2)cc1OC
COc1ccc(Oc2cn[nH]c2-c2ccc(OC)cc2O)cc1
Cc1ccc(OCC(=O)Nc2ccc(C(=O)O)cc2NC(=O)COc2ccc(C)c(C)c2)cc1C
COc1cccc(C2CC(c3cccs3)=NN2C(=O)CSC2=NCCS2)c1OC (stereo unspecified)
COc1cccc(C(=O)Nc2ccc(N3CCN(C(=O)c4ccco4)CC3)cc2)c1
COc1ccc(C(=O)CC(=O)C(=O)Nc2cc([N+](=O)[O-])ccc2OC)cc1
COc1ccc(CC(=O)N/N=C/c2cc([N+](=O)[O-])cc(Br)c2O)cc1
C=CCSc1nnc(N2C(=O)C(O)=C(C(=O)c3ccco3)C2c2ccc(F)cc2)s1 (stereo unspecified)
CC(C)c1ccc(N(C(=O)c2ccco2)C(C(=O)NC2CCCC2)c2cccnc2)cc1 (stereo unspecified)
CCCn1c(C2CCCN2c2nc(-c3ccc(OC)cc3)cs2)nc2ccccc21 (stereo unspecified)
Cc1ccc(-c2ccc(=O)n(Cc3ccc(F)cc3Cl)n2)cc1
CN(C)C(=O)CCC(=O)N1CCCCC1C(=O)Nc1ccc(Oc2ccccc2F)cc1 (stereo unspecified)
CC1CN(C(=S)Nc2ccccc2F)CC(C)O1 (stereo unspecified)
CCCCn1c(-c2cccc(C)c2)nc2cc3[nH]c(=O)c(C(C)C)nc3cc21
CCOc1ccc(NC(=O)CCCCCN2C(=O)[C@@H]3Cc4ccccc4CN3C2=O)cc1
Cc1c(C)c2ccc(OCC(=O)N3CCN(c4cccc(Cl)c4)CC3)cc2oc1=O
C[C@H](NC(=O)[C@@H]1Cc2ccccc2CN1C(=O)OC(C)(C)C)C(=O)NC1CCCC1
O=C(c1ccccc1)N1N=C(c2ccccc2O)CC1c1ccc(Br)cc1 (stereo unspecified)
CC(C)(C)c1ccc(C(=O)N2CCN(CCNC(=O)C(=O)Nc3ccc(F)cc3)CC2)cc1
CCC(=O)c1cn(CCOc2ccccc2OC)c2ccccc12
COc1ccc(CNS(=O)(=O)c2ccc(NC(=O)N3CCCCC3)cc2)cc1
CC(C)C[C@@H](COc1ccccc1)N1CCN(CC(C)C)CCC1=O
O=C(Nc1ccc(S(=O)(=O)N2CCCCCC2)cc1)c1c(F)cccc1F
COc1cc(C(=O)NCC2(c3ccccc3)CCCC2)ccc1OC(C)C
Cc1nc2nc(SCC(=O)Nc3cccc(F)c3)[nH]c2cc1Br
CSc1ccc(S(=O)(=O)N2CCC(C(=O)NCCc3ccccc3)CC2)cc1
Cc1[nH]c(C)c(S(=O)(=O)N2CCN(c3cccc(C(F)(F)F)c3)CC2)c1C(=O)N1CCCC1
Cc1cc(=O)oc2c3c(cc(OCC(=O)NCc4ccccn4)c12)OC(C)(C)CC3
O=C(Nc1ccc(F)cc1)c1ccc(S(=O)(=O)NCc2cccnc2)cc1
Cc1ccc(Cn2c(=N)c(S(=O)(=O)c3ccc(C)cc3)cc3c(=O)n4ccccc4nc32)cc1
O=[N+]([O-])c1ccc(O)c(/C=N/Nc2ccccc2[N+](=O)[O-])c1
CCNC(=O)N1CCCC(C(=O)c2ccc(-c3ccccc3)cc2)C1 (stereo unspecified)
COc1cc(Nc2nc3ccc(Cl)cc3n3cnnc23)cc(OC)c1OC
CC(=O)c1cc2c(cc1NC(=O)Cn1nc(-c3ccc(F)cc3)ccc1=O)OCO2
Cc1ccc(OCC(=O)Nc2ccc(N3CCN(C(=O)c4ccco4)CC3)cc2)c(C)c1
CCOc1ccc(CCNC(=O)CCc2nnc3ccc(N4CCCC4)nn23)cc1OCC
COc1ccc(-c2nn(-c3ccccc3)cc2/C=C2/SC(=S)N(CCCC(=O)O)C2=O)c(C)c1
Cc1ccc(CN2CCC(n3nccc3NC(=O)CCCc3ccccc3)CC2)o1
Cc1ccc2nc(SCC(=O)NC3CCCC3)[nH]c2c1
CCC(C)[C@H](NC(=O)N1CCn2c1nc1ccccc12)C(=O)NCc1ccc(OC)cc1 (stereo partly specified)
CN(CC1CCCO1)S(=O)(=O)c1ccc(C(=O)Nc2ccc(F)cc2)cc1 (stereo unspecified)
COc1ccc(NC(=S)NCCNC(C)=O)cc1
CC(C)c1ccc(S(=O)(=O)N2CCN(C(=O)c3ccc(N4CCCC4)c([N+](=O)[O-])c3)CC2)cc1
COc1cccc(CN(C)CC(O)COC(c2ccccc2)c2ccccc2C)c1 (stereo unspecified)
CN(Cc1ccccc1)C(=O)c1ccc(COc2ccccc2)cc1
CCc1ccc(C(CNc2nc(C(F)(F)F)nc3ccccc23)N(C)C)cc1 (stereo unspecified)
COc1ccc(CCNC(=O)c2ccccc2OCc2ccccc2)cc1
Cc1[nH]c2ccccc2c1C(=O)CN1CC(C)CC(C)C1 (stereo unspecified)
CC(=O)N1c2ccc(S(=O)(=O)N3CCC(C(=O)N4CCN(c5ccccc5)CC4)CC3)cc2CC1C (stereo unspecified)
COc1ccc(NC(=O)c2sc3nc(C)nc(N4CCN(c5ccccn5)CC4)c3c2C)c(OC)c1
CCc1ccc(OCC(=O)NCC(c2ccc(Cl)cc2)N2CCCCC2)cc1 (stereo unspecified)
COc1ccc(N2CCN(C(=O)Cn3cnc4sc(C)c(S(=O)(=O)N5CCOCC5)c4c3=O)CC2)cc1
C/C(=N\NC(=O)c1ccoc1C)c1ccccc1O
Cc1ccc(OCC(=O)NC(C)c2ccccc2)cc1C (stereo unspecified)
Cc1nnc(NC(=O)C(c2ccccc2)c2ccccc2)s1
COc1ccc(CN(C)C(=O)Cc2ccsc2)c(OC)c1OC

Potency, active:
COc1cccc(NC(=O)Cn2cnc3sc(C)c(S(=O)(=O)N4CCN(C)CC4)c3c2=O)c1 31.6 µM
COc1ccc(Cc2n[nH]c(=S)n2NC(=O)Nc2ccc(C)cc2)cc1 25.1 µM
